DNA Pol III inh: blocks replication by bacterial DNA polymerase III holoenzyme. reconstituted DNA polymerase III holoenzyme replication, biochemical. Potency, µM (highest dose often 57.1 µM), for inactives: at the top dose activity change, negative = inhibition. actives 0.25% (n = 71,000); also: potency is read from the fitted curve at half-maximal effect; % is scaled to controls: 0 for no effect and ±100 for the full control effect
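Reconstituted *E. coli* holoenzyme (0.35 nM Pol III, 1 nM beta, 154 nM SSB, 2 nM primase) was preincubated with compound for 15 min at RT. Synthesis on 1.4 nM ssM13Gori ran 35 min, then was stopped with PicoGreen/EDTA and read as dsDNA fluorescence.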
TsaE inh: inhibitors of E. coli YjeE (TsaE); purified YjeE enzyme, qHTS inhibition assay; P0AF67; actives 0.05% (n = 71,000); Potency, µM; AID 605
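Fluorescence polarization of a BODIPY Texas Red–ADP probe (2 uM) bound to purified YjeE (10 uM) was read after 15 min room-temperature incubation with compounds. Loss of polarization marks inhibitors; ADP serves as titrated control.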
ALOX15B inhib: blocks human 15-lipoxygenase 2 activity. O15296. purified 15hLO-2, xylenol orange hydroperoxide absorbance. Potency, µM (series often up to 57.1 µM), for the others: at the top dose activity change, negative = inhibition, usual class: inhibitors. actives 0.56% (n = 110,000). AID 881; also: potency is read from the fitted curve at half-maximal effect; % is scaled to controls: 0 for no effect and ±100 for the full control effect; nearly all actives have a fitted effect of over 60% in size
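Purified human 15hLO-2 (50 nM final) preincubated with compounds 15 min at room temperature in 25 mM Hepes pH 7.5, 0.01% Triton X-100, then 45 uM arachidonic acid added for 90 min; hydroperoxide detected via ferrous/xylenol orange, 573/405 nm absorbance ratio.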
BRCT PPI red: BRCT-phosphoprotein interaction inhibition (red fluorophore); P38398; Potency, µM (titrated, usually from 76.9 µM), without a hit: top-dose activity change, negative = inhibition, usual class: inhibitors; actives 0.03% (n = 75,000); BRCT-phosphopeptide binding, red fluorescence polarization; also: % is scaled to controls: 0 for no effect and ±100 for the full control effect
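Fluorescence polarization: 100 nM His-tagged BRCA1 BRCT with 100 nM TAMRA-labelled phospho-BACH1 decapeptide, phosphate buffer pH 7.3 with 150 mM NaCl, DTT, 0.01% Tween 20; 12 min RT. Binding inhibition seen as FP decrease.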
ALOX15 inhib: 15-hLO (ALOX15) enzyme inhibition; P16050; purified 15hLO-1, xylenol orange hydroperoxide absorbance; Potency, µM (titrated, usually from 57.1 µM), inactives show at the highest dose activity change, negative = inhibition, hits mostly inhibitors; actives 1.4% (n = 74,000); AID 887; also: potency is read from the fitted curve at half-maximal effect; % is scaled to controls: 0 for no effect and ±100 for the full control effect; nearly all actives have a fitted effect of over 55% in size
Target sequence (P16050 whole entry, looked up): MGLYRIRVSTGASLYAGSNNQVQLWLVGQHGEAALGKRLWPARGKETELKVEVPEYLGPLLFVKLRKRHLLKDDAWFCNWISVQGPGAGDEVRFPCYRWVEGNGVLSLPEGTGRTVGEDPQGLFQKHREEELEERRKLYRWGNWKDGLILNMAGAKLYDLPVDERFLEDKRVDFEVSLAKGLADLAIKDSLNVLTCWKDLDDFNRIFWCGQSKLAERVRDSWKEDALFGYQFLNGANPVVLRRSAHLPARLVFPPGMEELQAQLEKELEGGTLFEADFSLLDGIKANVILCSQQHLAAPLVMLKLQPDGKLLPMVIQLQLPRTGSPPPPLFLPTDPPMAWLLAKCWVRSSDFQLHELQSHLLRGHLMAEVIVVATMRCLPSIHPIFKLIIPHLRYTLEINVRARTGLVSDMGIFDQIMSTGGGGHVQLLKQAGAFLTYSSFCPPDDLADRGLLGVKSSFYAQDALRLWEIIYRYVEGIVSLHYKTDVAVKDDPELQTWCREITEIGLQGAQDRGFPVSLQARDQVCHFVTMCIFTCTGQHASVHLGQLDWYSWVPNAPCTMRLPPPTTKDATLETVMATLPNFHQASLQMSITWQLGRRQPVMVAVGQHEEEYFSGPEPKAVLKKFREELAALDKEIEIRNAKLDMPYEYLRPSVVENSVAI
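Quantitative HTS in 25 mM Hepes pH 7.5 containing 0.01% Triton X-100: human 15hLO-1 at 40 nM, arachidonic acid at 50 uM, 6 min turnover. Product quantified via ferrous oxidation/xylenol orange, 573:405 nm absorbance ratio.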
BRCT inh green: inhibitors of human BRCA1 BRCT-phosphoprotein interaction (green fluorophore); Potency, µM (series often up to 76.9 µM), inactives show top-dose activity change, negative = inhibition, hits mostly inhibitors; actives 0.05% (n = 75,000); BRCA1 BRCT-phosphopeptide binding, green fluorescence polarization; P38398;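 also: potency is read from the fitted curve at half-maximal effect; plate controls were peptide without protein for full effect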
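Compounds were incubated for 12 min at room temperature with a complex of 100 nM fluorescein-tagged pBACH1 decapeptide and 250 nM His-tagged BRCT protein. Buffer was phosphate pH 7.3 with EDTA, DTT and Tween 20. Disruption of binding lowers the polarization signal.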
The depositor's hits bear a star; [ ] = remark or other dose. This is one part of a sample in which hits are shown more often than they occur. Calls follow the shape of the dose curve; as a rule, active = well fitted curve in the direction sought with a large enough effect; inconclusive = small, poorly fitted or top-dose-only effect, or another doubt; inactive = no such curve, though single readings can be large; an effect the other way counts as inactive or inconclusive.

Cc1ccc(NC(=O)COc2ccc(/C=N/NC(=O)CSCc3ccccc3)cc2)cc1 was read as ALOX15B inhib 3.4%[11.4 µM].
`c1ccc2sc(SN3CCOCC3)nc2c1` gave DNA Pol III inh -3.6%, TsaE inh inactive, ALOX15B inhib 20µM*, BRCT PPI red -1.1%, ALOX15 inhib 2µM* and BRCT inh green -1.3%.
For CC(C)=CCCC(C)CCO (stereo not drawn) the results were DNA Pol III inh -1.2%, TsaE inh inactive, ALOX15B inhib 7.6%, BRCT PPI red -1.2%, ALOX15 inhib 7.94µM* and BRCT inh green -3.7%.
For CSc1nnc(-c2ccco2)c(-c2ccco2)n1 the results were DNA Pol III inh inconclusive, TsaE inh inactive, ALOX15B inhib -17.7%, BRCT PPI red -20.8%, ALOX15 inhib 2µM* and BRCT inh green -11.1%.
CCOC(=O)c1c2ccc(OCC(=O)N/N=C/c3ccc(C)cc3)cc2n2ccccc12 was read as ALOX15B inhib 15.8µM*.
For O=C(c1cnccn1)N1CCc2ccccc21 the results were DNA Pol III inh inconclusive, TsaE inh inactive, ALOX15B inhib 0.2%, BRCT PPI red -1.1%, ALOX15 inhib 15.8µM* and BRCT inh green -1.0%.
Screening O=C(Nc1nc(-c2ccco2)cs1)c1ccccc1 returned DNA Pol III inh -4.1%, TsaE inh inactive, ALOX15B inhib -16.2%, BRCT PPI red 0.2%, ALOX15 inhib 15.8µM* and BRCT inh green 3.1%.
For Nc1nc(-c2cccs2)c(NC(=O)c2ccccc2)s1 the results were DNA Pol III inh -3.1%, TsaE inh inactive, ALOX15B inhib inconclusive, BRCT PPI red -0.3%, ALOX15 inhib 20µM* and BRCT inh green -0.2%.
Screening O=C(c1cccnc1)N1CCCc2ccccc21 returned DNA Pol III inh 3.8%[11.4 µM], TsaE inh inactive, ALOX15B inhib -3.7%, BRCT PPI red -1.6%, ALOX15 inhib -5.5%[11.4 µM] and BRCT inh green -1.1%.
Screening CCN=C(N)CSS(=O)(=O)O returned DNA Pol III inh -4.3%[11.4 µM], TsaE inh inactive, ALOX15B inhib -4.8%[11.4 µM], BRCT PPI red 1.1%[15.4 µM], ALOX15 inhib -9.2%[11.4 µM] and BRCT inh green -2.0%[15.4 µM].
Screening O=C1c2ccccc2-c2ccc(N(Cc3ccc(Br)cc3)Cc3ccc(Br)cc3)cc21 returned DNA Pol III inh -6.5%[11.4 µM], TsaE inh inactive, ALOX15B inhib -2.4%[11.4 µM], BRCT PPI red 0.3%[15.4 µM], ALOX15 inhib 1.8%[11.4 µM] and BRCT inh green -1.3%[15.4 µM].
Cc1ccc([N+](=O)[O-])cc1N was read as DNA Pol III inh -9.4%, TsaE inh inactive, ALOX15B inhib 1.1%, BRCT PPI red -0.9%, ALOX15 inhib 3.8% and BRCT inh green 0.7%.
`NCCc1nc(-c2nc(C(=O)O)cs2)cs1` gave DNA Pol III inh -3.4%[11.4 µM], TsaE inh inactive, ALOX15B inhib -5.4%[11.4 µM], BRCT PPI red -1.1%[15.4 µM], ALOX15 inhib 3.5%[11.4 µM] and BRCT inh green -1.2%[15.4 µM].
For c1ccc(CCc2cccnc2)nc1 the results were DNA Pol III inh -8.1%[11.4 µM], TsaE inh inactive, ALOX15B inhib -2.2%[11.4 µM], BRCT PPI red -0.1%[15.4 µM], ALOX15 inhib 7.5%[11.4 µM] and BRCT inh green -2.0%[15.4 µM].
`O=S(=O)(c1ccc2nc(-c3ccco3)c(-c3ccco3)nc2c1)N1CCOCC1` gave DNA Pol III inh inconclusive, TsaE inh inactive, ALOX15B inhib inconclusive, BRCT PPI red -10.1%, ALOX15 inhib 2.51µM* and BRCT inh green -4.4%.
`O=C(Nc1ccccc1)C1=C(O)CC(c2ccco2)CC1=Nc1ccccc1` (stereo not drawn) gave DNA Pol III inh -12.3%, TsaE inh inactive, BRCT PPI red -3.4%, ALOX15 inhib 3.16µM* and BRCT inh green 3.1%.
COc1ccc2[nH]c(=O)c(CN(Cc3ccco3)C(c3nnnn3Cc3ccccc3)C(C)C)cc2c1 (stereo not drawn) was read as ALOX15B inhib 0.3%.
`COc1ccc2[nH]c(=O)c(CN(Cc3nnnn3Cc3ccco3)C3CCCCC3)cc2c1` gave DNA Pol III inh -17.2%, TsaE inh inactive, ALOX15B inhib inconclusive, BRCT PPI red -9.6%, ALOX15 inhib 6.31µM* and BRCT inh green -14.4%.
Screening COCc1cc(C)nc2sc(C(=O)N3CCCCC3)c(N)c12 returned ALOX15B inhib -7.5%.
Cc1ccc(NC(=O)Cn2cccc2)cc1C was read as DNA Pol III inh -0.4%, TsaE inh inactive, ALOX15B inhib -6.1%, BRCT PPI red 0.1%, ALOX15 inhib 9.3% and BRCT inh green 2.1%.
CCc1cc(C=NC2CCCCC2)c(O)s1 was read as DNA Pol III inh -3.7%, TsaE inh inactive, ALOX15B inhib -15.2%, BRCT PPI red -0.2%, ALOX15 inhib 12.6µM* and BRCT inh green -4.4%.
`CCOC(=O)N1CCC(Nc2c(OCC)c(=O)c2=O)CC1` gave DNA Pol III inh -10.1%, TsaE inh inactive, ALOX15B inhib -0.2%, BRCT PPI red 0.5%, ALOX15 inhib 6.1% and BRCT inh green -1.9%.
For O=C(c1ccc2ccccc2c1)N1CCN(c2ccc(O)cc2)CC1 the results were DNA Pol III inh -2.2%, TsaE inh inactive, ALOX15B inhib inconclusive, BRCT PPI red 0.9%, ALOX15 inhib 3.16µM* and BRCT inh green -2.4%.
O=C(O)[C@H]1C[C@H](C(=O)O)N1 was read as DNA Pol III inh -7.2%, TsaE inh inactive, ALOX15B inhib 13.3%, BRCT PPI red 1.8%, ALOX15 inhib 39.9% and BRCT inh green -2.7%.
NC(=O)c1sc(=S)n(-c2ccc(Br)cc2)c1N was read as DNA Pol III inh -7.4%, TsaE inh inactive, ALOX15B inhib -9.1%, BRCT PPI red -1.1%, ALOX15 inhib 10µM* and BRCT inh green -8.0%.
Screening CN(C)/C=C1\C(=O)c2ccc(N(C)C)nc2CC1c1ccccc1 (stereo not drawn) returned DNA Pol III inh -4.3%, TsaE inh inactive, BRCT PPI red -0.7%, ALOX15 inhib 5.01µM* and BRCT inh green 12.2%.
`C[C@H]1[C@H](C)CC[C@@]2(C(=O)O)CC[C@]3(C)C(=CC[C@@H]4[C@@]5(C)CC[C@H](O)C(C)(C)[C@@H]5CC[C@@]43C)[C@@H]12` gave DNA Pol III inh -1.9% and TsaE inh inactive.
Screening CCN1C(=O)[C@H]2[C@H]3[C@H](O)[C@H](O)C/C(=N/NC(=O)OCc4ccccc4)[C@H]3CC[C@@H]2C1=O returned BRCT PPI red 0.3%[15.4 µM], ALOX15 inhib 5.5%[11.4 µM] and BRCT inh green -4.1%[15.4 µM].

From PubChem
